The source of these data is PubChem BioAssay AID1345085 (National Center for Advancing Translational Sciences (NCATS), 2018).

Records with an inconclusive call do not appear. Active and inactive are the calls of the source. Calls follow the shape of the dose curve; as a rule, active = well fitted cell-killing curve with a large enough effect; inconclusive = small, poorly fitted or top-dose-only effect, or effect the other way; inactive = no such curve, though single readings can be large or run the other way.
Potency is read from the fitted curve at half-maximal effect.

This assay concerns HeLa. Kind of assay: Confirmatory qHTS for gynecologic anti-cancer compounds from libraries of approved drugs and bioactive compounds. Also: nearly all actives have a fitted effect of over 55% in size. To be noted: gynecologic cancer cell panel viability, ATPlite luminescence, 48 h; series mostly up to 57.6 µM. In a few lines: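 ATPlite luminescence read-out of cell viability; IC50 from 11-point 1:3 titrations, 57.5 uM to 0.977 nM, 48 h compound exposure at 37 C, 5% CO2. Cells seeded at 1,000/well 16 h before dosing.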
A general note: In qHTS, concentration-response curves come from the screen itself.
For the compound `NS(=O)(=O)c1ccc(Nc2nc(OCC3CCCCC3)c3[nH]cnc3n2)cc1`, the Potency was 24.3 µM (active).
In the case of `Cc1ccc(C(=O)Nc2cccc(C(F)(F)F)c2)cc1-c1ccc2nc(NCCN3CCOCC3)ncc2c1`, the Potency was 7.69 µM (active).
The same measure for `CN(C)c1ccc(-c2nc3ncc(Cl)c(N4CCN(CC(=O)Nc5nccs5)CC4)c3[nH]2)cc1`: 2.37 µM (active); for `Cc1ccc(C(=O)N(CCCN)C(c2nc3cc(Cl)ccc3c(=O)n2Cc2ccccc2)C(C)C)cc1` (stereo not drawn): 0.0172 µM (active).
With `Fc1cc(-c2cccc3ncc(-c4cnn(C5CCNCC5)c4)nc23)cc(F)c1CN1CCOCC1`, the Potency is 24.3 µM (active).
The same measure for `CCC1C(=O)N(C)c2cnc(Nc3ccc(C(=O)NC4CCN(C)CC4)cc3OC)nc2N1C1CCCC1` (stereo not drawn): 0.0049 µM (active).
In the case of `CNC1CCC(N(Cc2cccc(-c3ccncc3)c2)C(=O)c2sc3ccccc3c2Cl)CC1` (stereo not drawn), the Potency was 27.3 µM (active).
The same measure for `O=C(NOCC1CC1)c1ccc(F)c(F)c1Nc1ccc(I)cc1Cl`: 9.68 µM (active); for `CC(C)n1c(/C=C/[C@@H](O)C[C@@H](O)CC(=O)O)c(-c2ccc(F)cc2)c2ccccc21`: 5.44 µM (active); for `CCOc1cc2ncc(C#N)c(Nc3ccc(F)c(Cl)c3)c2cc1NC(=O)/C=C/CN(C)C`: 24.3 µM (active).
Under `CN(C)C1CCN(C(=O)c2ccc(NC(=O)Nc3nc(N4CCOCC4)nc(N4CCOCC4)n3)cc2)CC1` stands 0.769 µM (active); under `CS(=O)(=O)c1ccc(C(=O)Nc2ccc(Cl)c(-c3ccccn3)c2)c(Cl)c1`, “inactive”; under `CC(Oc1ccc2[nH]nc(/C=C/c3cnn(CCO)c3)c2c1)c1c(Cl)cncc1Cl` (stereo not drawn), 0.172 µM (active).
The same measure for `OCCNC1CCCc2c1[nH]c1ccc(-c3ccccc3)cc21` (stereo not drawn): 1.93 µM (active); for `S=c1nc[nH]c2nc[nH]c12`: 3.43 µM (active).
With `CCS(=O)(=O)N1CCN(c2ccc(Nc3ncc(C(N)=O)c(NC4CC4)n3)cc2)CC1`, the Potency was 4.85 µM (active).
Under `CC(C)CC(=O)Nc1n[nH]c2c1CN(C(=O)C1CCN(C)CC1)C2(C)C` stands 3.43 µM (active); under `CNC(=O)c1nn(C)c2c1C(C)(C)Cc1cnc(Nc3ccc(N4CCN(C)CC4)cc3)nc1-2`, 1.53 µM (active).
`COc1cccc2c1C(=O)c1c(O)c3c(c(O)c1C2=O)C[C@@](O)(C(=O)CO)C[C@@H]3O[C@H]1C[C@H](N)[C@H](O[C@@H]2CCCCO2)[C@H](C)O1`: the Potency is 12.2 µM (active).
The same measure for `COc1cc2c(c(OC)c1OC)-c1ccc(OC)c(=O)cc1[C@@H](NC(C)=O)CC2`: 0.178 µM (active); for `CC1(C)[C@@H](O)CC[C@]2(C)[C@H]3C(=O)C=C4[C@@H]5C[C@@](C)(C(=O)O)CC[C@]5(C)CC[C@@]4(C)[C@]3(C)CC[C@@H]12`: “inactive”; for `COc1cccc2cc(-c3nc(C4CCC(C(=O)O)CC4)n4ncnc(N)c34)[nH]c12` (stereo not drawn): 4.85 µM (active).
Turning to `CCCc1nn(C)c2c(=O)[nH]c(-c3cc(S(=O)(=O)N4CCN(C)CC4)ccc3OCC)nc12`, the Potency result is “inactive”.
